Source: PubChem BioAssay (Tox21)
Inconclusive results are not listed. The source made the active and inactive calls. Unless noted, calls come from the whole dose curve; as a rule, active = well fitted curve in the direction sought with a large enough effect in the repeat runs; inconclusive = weak or mixed curves; inactive = no such curve, though single readings can be large; an effect the other way counts as inactive or inconclusive.

Tests used:
[1] = qHTS assay to test for compound auto fluorescence at 535 nm (green) in HEK293 cells (AID 720680)
[2] = qHTS assay to test for compound auto fluorescence at 460 nm (blue) in HEK293 cell free culture (AID 720681)
How it was run: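 Test compounds were pinned into cell-free culture medium (DMEM with 10% FBS) and fluorescence was read directly at Ex/Em 405/460 nm. Signals were expressed as fluorescence equivalents of triamterene, with DMSO vehicle as control.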

[3] = qHTS assay to test for compound auto fluorescence at 535 nm (green) in HEK293 cell free culture (AID 720682)
How it was run: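 Intrinsic compound fluorescence is measured in culture medium containing 10% FBS, with excitation at 485 nm and detection at 535 nm, referenced to fluorescein.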

[4] = qHTS assay to test for compound auto fluorescence at 590 nm (red) in HEK293 cell free culture (AID 720683)
How it was run: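 Tox21 10K library compounds were pinned into cell-free DMEM with 10% FBS and fluorescence was read at excitation 540 nm. Activity is expressed as Rose Bengal sodium equivalency.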

[5] = qHTS assay to test for compound auto fluorescence at 590 nm (red) in HepG2 cell free culture (AID 720684)
How it was run: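 Measured in medium alone (MEM containing 10% FBS) following pintool addition of compound; emission at 590 nm with 540 nm excitation, referenced to Rose Bengal sodium.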

[6] = qHTS assay to test for compound auto fluorescence at 460 nm (blue) in HepG2 cell free culture (AID 720685)
How it was run: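 Compound (23 nL) or DMSO pinned into cell-free MEM with 10% FBS; blue fluorescence read at 405/460 nm excitation/emission, expressed as auto-fluorescence equivalency to triamterene.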

[7] = qHTS assay to test for compound auto fluorescence at 535 nm (green) in HepG2 cell free culture (AID 720686)
[8] = qHTS assay to test for compound auto fluorescence at 460 nm (blue) in HepG2 cells (AID 720687)
How it was run: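 Cells (2,000/well in MEM with 10% FBS) attached overnight at 37 C, then were exposed to compound or DMSO for 1 hr at 37 C, 5% CO2. Fluorescence read at Ex/Em 405/460 nm, expressed as triamterene-equivalent signal.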

[9] = biological target: Glucocorticoid receptor (Homo sapiens) (UniProt P04150); assay: qHTS assay to identify small molecule agonists of the glucocorticoid receptor (GR) signaling pathway (AID 720691; active = well fitted activation curve with a large enough effect in the signal ratio in the repeat runs, not every such curve was filed as active; the % refers to the signal ratio)
Sequence of Glucocorticoid receptor (Homo sapiens) (P04150 whole entry, looked up): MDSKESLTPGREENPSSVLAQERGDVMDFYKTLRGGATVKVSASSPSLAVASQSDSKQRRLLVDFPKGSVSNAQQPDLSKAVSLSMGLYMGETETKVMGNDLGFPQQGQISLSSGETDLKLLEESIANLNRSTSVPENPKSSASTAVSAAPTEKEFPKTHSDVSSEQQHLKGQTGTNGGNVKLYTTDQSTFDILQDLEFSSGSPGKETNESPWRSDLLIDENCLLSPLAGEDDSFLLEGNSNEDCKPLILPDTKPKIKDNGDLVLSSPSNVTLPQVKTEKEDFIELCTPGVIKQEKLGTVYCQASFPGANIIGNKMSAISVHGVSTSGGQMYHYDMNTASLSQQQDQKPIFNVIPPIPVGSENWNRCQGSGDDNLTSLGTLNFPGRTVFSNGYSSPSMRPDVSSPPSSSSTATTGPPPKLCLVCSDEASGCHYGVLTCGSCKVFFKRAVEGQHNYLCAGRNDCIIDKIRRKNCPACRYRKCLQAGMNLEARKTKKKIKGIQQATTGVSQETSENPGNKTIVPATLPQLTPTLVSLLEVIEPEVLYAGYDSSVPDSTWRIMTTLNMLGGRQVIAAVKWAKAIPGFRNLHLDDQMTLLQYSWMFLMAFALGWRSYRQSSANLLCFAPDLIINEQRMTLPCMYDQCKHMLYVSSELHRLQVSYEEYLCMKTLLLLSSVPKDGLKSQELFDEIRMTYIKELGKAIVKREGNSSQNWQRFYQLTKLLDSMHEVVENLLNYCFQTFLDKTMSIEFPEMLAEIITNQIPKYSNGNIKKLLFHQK
How it was run: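 qHTS in GR-bla HeLa cells: 4 h settling at 37 C/5% CO2, 18 h compound incubation at 37 C, 2 h LiveBLAzer B/G FRET substrate at room temperature, fluorescence intensity measured.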

[10] = biological target: Glucocorticoid receptor (Homo sapiens) (UniProt P04150); assay: qHTS assay to identify small molecule antagonists of the glucocorticoid receptor (GR) signaling pathway (AID 720692; active = well fitted inhibition curve with a large enough effect in the signal ratio in the repeat runs, not every such curve was filed as active; the % refers to the signal ratio)
How it was run: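 Inhibition of glucocorticoid signalling is measured in HeLa cells with a GRE-controlled beta-lactamase reporter; cells are co-treated with compound and 5 nM dexamethasone (final) for 18 h before FRET substrate readout.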

[11] = qHTS assay to identify small molecule antagonists of the glucocorticoid receptor (GR) signaling pathway - cell viability counter screen (AID 720693); note: nearly all actives have a fitted effect of over 55% in size
[12] = qHTS assay for identifying genotoxic compounds that show differential cytotoxicity against isogenic chicken DT40 cell lines with known DNA damage response pathways - wild type cell line (AID 743012); note: nearly all actives have a fitted effect of over 60% in size
How it was run: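 First, wild type DT40 cells were plated at 300 per well and equilibrated about 0.5 h at 37 C/5% CO2. Next, compounds in DMSO were added and exposure lasted 40 h. Finally, CellTiter-Glo was added for 30 min at room temperature and luminescence recorded.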

[13] = qHTS assay for identifying genotoxic compounds that show differential cytotoxicity against isogenic chicken DT40 cell lines with known DNA damage response pathways - Rev3 mutant cell line (AID 743014); note: nearly all actives have a fitted effect of over 55% in size
[14] = qHTS assay for identifying genotoxic compounds that show differential cytotoxicity against isogenic chicken DT40 cell lines with known DNA damage response pathways - Rad54/Ku70 mutant cell line (AID 743015); note: nearly all actives have a fitted effect of over 60% in size
[15] = qHTS assay to identify small molecule antagonists of the androgen receptor (AR) signaling pathway - cell viability counter screen (AID 743033; note: nearly all actives have a fitted effect of over 45% in size)
[16] = qHTS assay to identify small molecule antagonists of the androgen receptor (AR) signaling pathway using the MDA cell line - cell viability counter screen (AID 743041; note: nearly all actives have a fitted effect of over 45% in size)
How it was run: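 Viability counter screen run alongside the AR antagonist reporter: cells seeded 5 h before compound, R1881 added, 16 h incubation at 37C without CO2, fluorescent CellTiter-Fluor signal quantified.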

[17] = biological target: Androgen receptor (Homo sapiens) (UniProt P10275); assay: qHTS assay to identify small molecule antagonists of the androgen receptor (AR) signaling pathway (AID 743035; active = well fitted inhibition curve with a large enough effect in the signal ratio in the repeat runs, not every such curve was filed as active; the % refers to the signal ratio)
Sequence of Androgen receptor (Homo sapiens) (P10275 whole entry, looked up): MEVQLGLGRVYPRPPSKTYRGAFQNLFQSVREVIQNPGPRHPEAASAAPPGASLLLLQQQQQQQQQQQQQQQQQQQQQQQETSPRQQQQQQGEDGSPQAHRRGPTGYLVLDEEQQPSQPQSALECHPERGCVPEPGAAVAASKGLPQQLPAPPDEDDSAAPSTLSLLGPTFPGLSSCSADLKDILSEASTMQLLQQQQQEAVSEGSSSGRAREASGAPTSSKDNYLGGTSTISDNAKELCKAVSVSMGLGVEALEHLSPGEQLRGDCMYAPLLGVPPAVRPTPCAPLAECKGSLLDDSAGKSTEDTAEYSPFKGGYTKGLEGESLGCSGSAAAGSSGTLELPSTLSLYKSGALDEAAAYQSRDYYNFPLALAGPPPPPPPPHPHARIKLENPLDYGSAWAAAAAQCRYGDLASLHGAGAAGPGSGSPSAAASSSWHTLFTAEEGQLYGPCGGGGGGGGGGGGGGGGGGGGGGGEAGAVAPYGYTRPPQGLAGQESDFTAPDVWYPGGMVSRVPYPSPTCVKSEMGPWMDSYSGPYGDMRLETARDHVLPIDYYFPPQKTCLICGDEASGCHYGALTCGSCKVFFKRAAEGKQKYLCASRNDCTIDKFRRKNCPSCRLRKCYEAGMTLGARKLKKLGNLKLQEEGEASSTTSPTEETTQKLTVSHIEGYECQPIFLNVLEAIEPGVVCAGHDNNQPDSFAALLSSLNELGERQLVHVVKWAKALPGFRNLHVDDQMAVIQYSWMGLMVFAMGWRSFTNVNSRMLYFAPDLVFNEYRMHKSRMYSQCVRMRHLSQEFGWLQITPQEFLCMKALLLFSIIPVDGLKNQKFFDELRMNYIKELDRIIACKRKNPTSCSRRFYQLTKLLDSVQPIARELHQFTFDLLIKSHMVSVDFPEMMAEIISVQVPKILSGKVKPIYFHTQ
How it was run: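 Beta-lactamase FRET read (2 h RT incubation with LiveBLAzer B/G) following 16 h of compound plus R1881 treatment of AR-UAS-bla HEK293 cells, which had been pre-incubated 4 h at 37C.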

[18] = biological target: Androgen receptor (Homo sapiens) (UniProt P10275); assay: qHTS assay to identify small molecule agonists of the androgen receptor (AR) signaling pathway using the MDA cell line (AID 743040; note: nearly all actives have a fitted effect of over 20% in size)
How it was run: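 Luminescence from ONE-Glo, read after 30 min at room temperature, reflects MMTV-driven luciferase in MDA-kb2 cells (AR- and GR-responsive). Treatment lasted 16 h at 37C, 0% CO2.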

[19] = biological target: Androgen receptor (Homo sapiens) (UniProt P10275); assay: qHTS assay to identify small molecule antagonists of the androgen receptor (AR) signaling pathway using the MDA cell line (AID 743042; note: nearly all actives have a fitted effect of over 55% in size)
How it was run: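 MDA-kb2 cells (human breast carcinoma, stably carrying an MMTV-luciferase reporter responsive to AR and GR) were plated at 3,000 cells/well and preincubated 5 hr at 37C, then given compound plus R1881 agonist for 16 h. ONE-Glo luminescence was read.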

[20] = biological target: Androgen receptor (Homo sapiens) (UniProt P10275); assay: qHTS assay to identify small molecule agonists of the androgen receptor (AR) signaling pathway (AID 743036; active = well fitted activation curve with a large enough effect in the signal ratio in the repeat runs, with a control signal flat, not every such curve was filed as active; the % refers to the signal ratio)
How it was run: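 Agonist activity was scored by beta-lactamase reporter fluorescence in stably transfected HEK293 cells exposed to compounds for 16 h at 37C and 5% CO2. Substrate loading took 2 h at room temperature.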

Measured: Potency

CCC(C)(O)CCCC(C)C (stereo not drawn)
not listed: [17] | [18] | [19] | [20]
inactive: all other assays above

c1ccc2cc(Nc3ccc(Nc4ccc5ccccc5c4)cc3)ccc2c1
not listed: [20]
inactive: all other assays above

Cc1ccc(C)c(O)c1C
inactive: all assays above

C=C(C)C(=O)OCCOC(=O)C(=C)C
inactive: all assays above

CC(CCC(=O)O)(c1ccc(O)cc1)c1ccc(O)cc1
not listed: [17] | [18] | [19] | [20]
inactive: all other assays above

O=P(O)(O)O
not listed: [17] | [18] | [19] | [20]
inactive: all other assays above

O=Cc1ccccc1O
not listed: [17] | [18] | [19] | [20]
inactive: all other assays above
